# Test results published in the supplement of paper PMC10849652.
# The full data set covers some 7,900 targets. This sample favours those with a hit. About 0.6% of all pairs of compound and target were hits.
# Compound: CS(=O)(=O)N1CCN(Cc2cc3nc(-c4cccc5[nH]ncc45)nc(N4CCOCC4)c3s2)CC1 [pictilisib]
# Assay: log2 fold change, soluble protein after heating vs DMSO (PISA); higher = thermal stabilisation; K562 cells, 10 uM, 30 min; active = over 0.2 and 3.5 SD of the protein, either way, in both replicates (recomputed)
# Method in brief: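 Values are thermal stability changes relative to control samples and are taken from duplicates. They are stated as log2 fold changes. Before quantification by TMTpro 16plex LC-MS/MS with equalised channel sums, K562 cells at 2×10^6 cells/mL were treated with 10 μM compound for 30 min, heated in aliquots for 3 min across 48°C-58°C, pooled, extracted in PBS with 0.5% NP-40 at 4°C, and centrifuged at 21,000xg for 90 min to give the soluble supernatant.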
# UniProt Q49A26, sequence (Q49A26 whole entry, looked up): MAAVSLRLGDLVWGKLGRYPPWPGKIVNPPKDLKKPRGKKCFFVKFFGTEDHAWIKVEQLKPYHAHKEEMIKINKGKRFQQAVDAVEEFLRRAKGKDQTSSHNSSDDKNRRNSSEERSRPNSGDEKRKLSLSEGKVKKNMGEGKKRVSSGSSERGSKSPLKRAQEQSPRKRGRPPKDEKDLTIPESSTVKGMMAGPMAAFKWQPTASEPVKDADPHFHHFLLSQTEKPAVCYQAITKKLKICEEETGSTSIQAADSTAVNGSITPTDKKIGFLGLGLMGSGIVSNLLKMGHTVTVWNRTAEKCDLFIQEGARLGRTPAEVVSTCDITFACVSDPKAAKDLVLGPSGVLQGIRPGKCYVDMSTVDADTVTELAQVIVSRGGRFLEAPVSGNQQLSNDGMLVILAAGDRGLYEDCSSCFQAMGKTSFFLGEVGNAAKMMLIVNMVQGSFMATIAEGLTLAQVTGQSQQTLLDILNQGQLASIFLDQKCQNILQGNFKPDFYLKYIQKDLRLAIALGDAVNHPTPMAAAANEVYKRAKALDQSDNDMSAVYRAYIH
# UniProt Q96JB3, sequence (Q96JB3 whole entry, looked up): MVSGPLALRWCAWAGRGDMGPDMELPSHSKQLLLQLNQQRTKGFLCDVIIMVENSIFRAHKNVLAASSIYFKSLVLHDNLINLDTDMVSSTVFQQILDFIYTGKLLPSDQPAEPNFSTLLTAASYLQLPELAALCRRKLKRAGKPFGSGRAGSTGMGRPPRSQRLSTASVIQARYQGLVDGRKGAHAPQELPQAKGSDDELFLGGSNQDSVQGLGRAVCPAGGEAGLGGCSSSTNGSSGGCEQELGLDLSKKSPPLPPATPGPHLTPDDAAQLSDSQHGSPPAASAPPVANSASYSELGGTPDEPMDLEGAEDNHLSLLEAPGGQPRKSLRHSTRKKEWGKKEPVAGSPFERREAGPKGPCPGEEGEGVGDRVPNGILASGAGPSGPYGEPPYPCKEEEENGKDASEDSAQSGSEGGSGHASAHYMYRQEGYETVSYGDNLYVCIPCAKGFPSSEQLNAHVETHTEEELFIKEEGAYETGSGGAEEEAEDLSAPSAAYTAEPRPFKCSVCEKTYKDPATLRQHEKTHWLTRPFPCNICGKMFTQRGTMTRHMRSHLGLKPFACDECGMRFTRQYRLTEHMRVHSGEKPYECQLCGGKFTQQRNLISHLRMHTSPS
# UniProt P50213, sequence (P50213 whole entry, looked up): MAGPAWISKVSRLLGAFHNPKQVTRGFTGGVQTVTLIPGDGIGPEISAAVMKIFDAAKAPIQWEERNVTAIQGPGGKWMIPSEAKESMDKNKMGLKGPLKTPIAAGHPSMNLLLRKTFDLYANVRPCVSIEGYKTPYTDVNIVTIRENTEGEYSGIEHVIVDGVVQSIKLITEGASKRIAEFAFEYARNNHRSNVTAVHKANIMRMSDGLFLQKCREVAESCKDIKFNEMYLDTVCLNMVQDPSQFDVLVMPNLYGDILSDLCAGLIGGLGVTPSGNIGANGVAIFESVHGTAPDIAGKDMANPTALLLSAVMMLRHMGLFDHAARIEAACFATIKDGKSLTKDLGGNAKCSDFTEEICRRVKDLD
# UniProt Q9Y3D6, sequence (Q9Y3D6 whole entry, looked up): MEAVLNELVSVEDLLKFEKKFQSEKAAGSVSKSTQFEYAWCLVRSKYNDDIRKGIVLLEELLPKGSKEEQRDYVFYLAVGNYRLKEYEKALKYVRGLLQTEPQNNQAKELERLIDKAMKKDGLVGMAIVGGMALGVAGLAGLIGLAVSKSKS
# UniProt Q96I24, sequence (Q96I24 whole entry, looked up): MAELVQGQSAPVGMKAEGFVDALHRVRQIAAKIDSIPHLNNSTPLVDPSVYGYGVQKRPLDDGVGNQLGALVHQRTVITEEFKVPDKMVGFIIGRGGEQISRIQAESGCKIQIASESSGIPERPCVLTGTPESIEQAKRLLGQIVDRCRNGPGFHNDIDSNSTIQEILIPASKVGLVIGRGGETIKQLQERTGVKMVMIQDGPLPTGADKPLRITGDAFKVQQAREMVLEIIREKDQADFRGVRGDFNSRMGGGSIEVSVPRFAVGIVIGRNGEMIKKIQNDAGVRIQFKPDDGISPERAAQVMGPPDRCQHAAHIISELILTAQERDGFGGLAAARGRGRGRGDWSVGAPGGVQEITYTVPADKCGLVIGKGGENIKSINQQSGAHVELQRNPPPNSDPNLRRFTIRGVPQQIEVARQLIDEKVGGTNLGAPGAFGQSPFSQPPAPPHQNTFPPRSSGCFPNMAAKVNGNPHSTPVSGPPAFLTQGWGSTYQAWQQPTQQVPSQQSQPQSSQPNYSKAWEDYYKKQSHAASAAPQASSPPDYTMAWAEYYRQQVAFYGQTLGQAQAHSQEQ
# UniProt O76003, sequence (O76003 whole entry, looked up): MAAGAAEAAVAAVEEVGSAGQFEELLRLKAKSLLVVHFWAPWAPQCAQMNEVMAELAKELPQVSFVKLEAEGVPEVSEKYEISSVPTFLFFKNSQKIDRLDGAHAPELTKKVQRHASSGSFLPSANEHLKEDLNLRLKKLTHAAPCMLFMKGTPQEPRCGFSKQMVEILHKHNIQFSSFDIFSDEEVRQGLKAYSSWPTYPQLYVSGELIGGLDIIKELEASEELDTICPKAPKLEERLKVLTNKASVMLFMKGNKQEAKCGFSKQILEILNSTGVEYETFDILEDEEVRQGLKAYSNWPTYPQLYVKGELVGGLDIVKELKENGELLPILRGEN
# UniProt Q14527, sequence (Q14527 whole entry, looked up): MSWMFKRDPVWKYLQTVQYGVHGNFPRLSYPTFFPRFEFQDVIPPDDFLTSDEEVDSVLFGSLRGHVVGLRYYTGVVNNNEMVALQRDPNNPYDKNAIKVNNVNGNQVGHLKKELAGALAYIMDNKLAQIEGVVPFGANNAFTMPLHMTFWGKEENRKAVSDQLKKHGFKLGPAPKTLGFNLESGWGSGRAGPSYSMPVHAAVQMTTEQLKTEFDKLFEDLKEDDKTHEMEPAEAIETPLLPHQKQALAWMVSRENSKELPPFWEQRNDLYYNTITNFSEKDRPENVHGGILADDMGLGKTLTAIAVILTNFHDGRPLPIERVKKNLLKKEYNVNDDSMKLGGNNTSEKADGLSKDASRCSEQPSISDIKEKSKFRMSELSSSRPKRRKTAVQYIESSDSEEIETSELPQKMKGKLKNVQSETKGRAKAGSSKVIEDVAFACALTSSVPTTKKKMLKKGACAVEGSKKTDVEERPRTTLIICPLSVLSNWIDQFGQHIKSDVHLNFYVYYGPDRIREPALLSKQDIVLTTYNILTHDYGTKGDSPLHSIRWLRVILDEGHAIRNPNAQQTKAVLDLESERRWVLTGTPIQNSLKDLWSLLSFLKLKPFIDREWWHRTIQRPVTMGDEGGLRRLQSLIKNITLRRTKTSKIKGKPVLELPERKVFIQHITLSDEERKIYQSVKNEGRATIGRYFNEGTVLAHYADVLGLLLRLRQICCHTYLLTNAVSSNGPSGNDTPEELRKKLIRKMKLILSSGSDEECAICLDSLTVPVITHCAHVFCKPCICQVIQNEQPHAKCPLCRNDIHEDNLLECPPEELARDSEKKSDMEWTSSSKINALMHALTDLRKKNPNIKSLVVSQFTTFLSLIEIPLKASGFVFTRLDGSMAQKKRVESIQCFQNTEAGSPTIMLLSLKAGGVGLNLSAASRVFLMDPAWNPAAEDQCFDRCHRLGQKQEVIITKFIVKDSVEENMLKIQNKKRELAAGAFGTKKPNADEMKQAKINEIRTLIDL
# UniProt Q06546, sequence (Q06546 whole entry, looked up): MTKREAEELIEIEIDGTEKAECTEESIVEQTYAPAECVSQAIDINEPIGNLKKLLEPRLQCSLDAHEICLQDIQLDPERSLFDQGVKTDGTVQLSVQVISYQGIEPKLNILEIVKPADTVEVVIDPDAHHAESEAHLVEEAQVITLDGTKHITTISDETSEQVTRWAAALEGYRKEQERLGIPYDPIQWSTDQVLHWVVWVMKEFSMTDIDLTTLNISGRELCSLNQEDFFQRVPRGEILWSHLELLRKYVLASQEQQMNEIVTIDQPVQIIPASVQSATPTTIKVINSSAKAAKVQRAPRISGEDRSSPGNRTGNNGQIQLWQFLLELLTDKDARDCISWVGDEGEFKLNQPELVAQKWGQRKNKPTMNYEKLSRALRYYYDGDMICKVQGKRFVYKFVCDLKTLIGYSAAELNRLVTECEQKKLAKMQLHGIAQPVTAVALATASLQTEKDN
# UniProt Q8N4A0, sequence (Q8N4A0 whole entry, looked up): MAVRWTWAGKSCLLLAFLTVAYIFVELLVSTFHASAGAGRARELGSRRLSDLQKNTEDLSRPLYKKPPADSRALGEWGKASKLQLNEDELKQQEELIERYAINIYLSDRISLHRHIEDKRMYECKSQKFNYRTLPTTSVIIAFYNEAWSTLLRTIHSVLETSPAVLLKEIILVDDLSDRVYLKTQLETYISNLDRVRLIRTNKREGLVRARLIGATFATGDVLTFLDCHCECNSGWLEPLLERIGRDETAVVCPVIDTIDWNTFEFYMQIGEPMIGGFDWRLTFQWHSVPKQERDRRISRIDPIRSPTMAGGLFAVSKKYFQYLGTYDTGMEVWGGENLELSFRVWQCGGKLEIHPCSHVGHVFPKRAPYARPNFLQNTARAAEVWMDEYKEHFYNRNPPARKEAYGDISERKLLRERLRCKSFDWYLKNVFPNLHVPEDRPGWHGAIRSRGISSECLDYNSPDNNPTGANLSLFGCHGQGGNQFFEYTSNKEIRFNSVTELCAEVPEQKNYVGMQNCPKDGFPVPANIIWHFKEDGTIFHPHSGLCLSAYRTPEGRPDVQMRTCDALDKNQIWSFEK
# UniProt Q9BUP3, sequence (Q9BUP3 whole entry, looked up): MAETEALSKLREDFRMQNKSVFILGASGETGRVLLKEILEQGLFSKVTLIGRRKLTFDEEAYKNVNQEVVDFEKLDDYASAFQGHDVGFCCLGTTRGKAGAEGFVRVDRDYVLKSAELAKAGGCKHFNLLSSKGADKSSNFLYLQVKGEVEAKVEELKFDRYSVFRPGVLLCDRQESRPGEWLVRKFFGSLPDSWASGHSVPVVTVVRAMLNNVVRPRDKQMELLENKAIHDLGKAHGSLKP
row,Target,log2 fold change
1,GAPVD1 isoform 6 (UniProt Q14C86),-0.025 (inactive)
2,IDH3A (UniProt P50213),-0.021 (inactive)
3,GALNT4 (UniProt Q8N4A0),0.172 (inactive)
4,HMOX2 (UniProt P30519),-0.04 (inactive)
5,HIP1R (UniProt O75146),-0.011 (inactive)
6,GBF1 (UniProt Q92538),-0.036 (inactive)
7,HSD17B12 (UniProt Q53GQ0),0.102 (inactive)
8,GABPA (UniProt Q06546),0.02 (inactive)
9,HTATIP2 isoform 3 (UniProt Q9BUP3),0.137 (inactive)
10,HDDC2 (UniProt Q7Z4H3),0.064 (inactive)
11,HLTF (UniProt Q14527),0.007 (inactive)
12,GATD1 (UniProt Q8NB37),0.08 (inactive)
13,HP1BP3 (UniProt Q5SSJ5),0.04 (inactive)
14,GTF3C4 (UniProt Q9UKN8),0.028 (inactive)
15,FUCA1 (UniProt P04066),0 (inactive)
16,FAM91A1 (UniProt Q658Y4),-0.047 (inactive)
17,GLRX3 (UniProt O76003),-0.003 (inactive)
18,GAGE12F (UniProt P0CL80),0.108 (inactive)

row,Target,log2 fold change
1,HDGFL2 (UniProt Q7Z4V5),-0.004 (inactive)
2,GMEB2 (UniProt Q9UKD1),0.101 (inactive)
3,GLYR1 (UniProt Q49A26),-0.228 (inactive)
4,FNTA (UniProt P49354),-0.005 (inactive)
5,IFI30 (UniProt P13284),-0.02 (inactive)
6,GABARAPL2 (UniProt P60520),-0.059 (inactive)
7,HIKESHI (UniProt Q53FT3),-0.004 (inactive)
8,GSTM4 (UniProt Q03013),0.022 (inactive)
9,FIS1 (UniProt Q9Y3D6),0.071 (inactive)
10,IDI1 isoform 2 (UniProt Q13907),0.089 (inactive)
11,HNRNPH1 (UniProt P31943),-0.135 (inactive)
12,HIST2H3A (UniProt Q71DI3),-0.021 (inactive)
13,FHOD1 (UniProt Q9Y613),0.01 (inactive)
14,GLUD1 (UniProt P00367),0.367 (active)
15,FBXO7 (UniProt Q9Y3I1),0.036 (inactive)
16,HIC2 (UniProt Q96JB3),-0.052 (inactive)
17,FUBP3 (UniProt Q96I24),-0.062 (inactive)
